Test results published in PubChem BioAssay (NCI).
Several values for one entry are separate records, joined by “and”; a condition that tells them apart may be missing. Equal entries are not always repeated. Compounds without any hit were thinned out: in the full panel of roughly 83,000, 20% have a hit.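 Growth was measured after 48 h exposure to one concentration of compound in 96-well plates. Values under 10 count as active.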 Activity calls are given as the source filed them.

Tests used:
Assay in all cases: NCI-60 one-dose screen, 48 h (100 = growth as untreated, 0 = no growth, -100 = all killed)
Settings in all cases: 10 µM unless noted
[1] = tested on: NCI-H23 lung
[2] = tested on: NCI-H226 lung
[3] = tested on: NCI-H322M lung
[4] = tested on: HOP-62 NSCLC
[5] = tested on: NCI-H460 lung
[6] = tested on: HOP-92 NSCLC
[7] = tested on: NCI-H522 lung
[8] = tested on: 786-0 renal
[9] = tested on: COLO 205 colon
[10] = tested on: DU-145 prostate
[11] = tested on: K-562 leukemia
[12] = tested on: MALME-3M melanoma
[13] = tested on: MDA-MB-231 breast
[14] = tested on: RXF 393 renal
[15] = tested on: SF-268 CNS
[16] = tested on: SF-295 CNS
[17] = tested on: SF-539 CNS
[18] = tested on: UACC-257 melanoma
[19] = tested on: M14 melanoma

Measured: growth

COc1cc(NCCCCCNC(C)C)c2ncccc2c1
inactive: [1] 104% and 90.3% | [2] 90.5% and 94% | [3] 82.7% and 104% | [4] 87.3% and 92.5% | [5] 103% and 117% | [6] 82.5% | [7] 92.2% and 42% | [8] 94.4% and 89.3% | [9] 91.7% and 87.9% | [10] 111% | [11] 91.1% and 104% | [12] 99.6% and 125% | [13] 89% and 93.1% | [14] 90.9% and 92.6% | [15] 93.5% | [16] 104% and 102% | [17] 91.9% and 78.1% | [18] 113% and 80.2% | [19] 96.9% and 90.2%

Cc1ccc([N+](=O)[O-])cc1Br
inactive: [1] 110% | [2] 98.4% | [3] 111% | [4] 89.4% | [5] 94.4% | [6] 106% | [7] 88% | [8] 96.6% | [9] 99.9% | [10] 110% | [11] 86.3% | [12] 102% | [13] 104% | [14] 111% | [15] 104% | [16] 97.7% | [17] 91.7% | [18] 79.7% | [19] 95.1%

O=C(O)Cc1cc(=O)[nH]n(-c2ccccc2)c1=O
inactive: [1] 108% | [2] 98.1% | [3] 109% | [4] 106% | [5] 109% | [6] 98% | [7] 95.4% | [8] 108% | [9] 110% | [10] 115% | [11] 100% | [12] 113% | [13] 101% | [14] 109% | [15] 96.8% | [16] 97.4% | [17] 99.1% | [18] 98.2% | [19] 106%

CCC(C)(O)CCC(C)(O)CC (centres undefined)
inactive: [1] 87.1% | [2] 108% | [3] 102% | [4] 93.5% | [5] 116% | [6] 104% | [7] 103% | [8] 99.3% | [9] 108% | [10] 105% | [11] 99.3% | [12] 93.6% | [13] 109% | [14] 130% | [15] 99.2% | [16] 102% | [17] 103% | [18] 106% | [19] 103%

Cc1cc(Cl)nc(Nc2ccccc2)n1
inactive: [1] 95.9% | [2] 91.2% | [3] 92% | [4] 62.9% | [5] 103% | [6] 91.2% | [7] 91% | [8] 93.8% | [9] 114% | [10] 107% | [11] 79.9% | [12] 101% | [13] 105% | [14] 96.3% | [15] 99.1% | [16] 91.8% | [17] 96.6% | [18] 106% | [19] 97.6%

O=C1C=CC(n2cc(F)c(=O)[nH]c2=O)O1 (centres undefined)
inactive: [1] 65.2% | [2] 86% | [3] 67.4% | [4] 79.5% | [5] 19.4% | [6] 112% | [7] 76.2% | [8] 70.9% | [9] 59.4% | [10] 61% | [11] 52.1% | [12] 58.9% | [13] 98.8% | [14] 99% | [15] 85.8% | [16] 94.5% | [18] 90.4% | [19] 70.7%
active: [17] 8.79%
